{"source": "PubChem BioAssay AID1345083", "about": "(National Center for Advancing Translational Sciences (NCATS), 2018)", "note": "Hit rate of the full screen: of about 94,000 compounds, about 6,200 (6.6%) were called active. Roughly 31% stayed inconclusive and do not appear here. Calls come from the whole dose curve; as a rule, active = well fitted inhibition curve with a large enough effect; inconclusive = small, poorly fitted or top-dose-only effect; inactive = flat fitted curve, though single readings scatter. Many of the other results were omitted from the sample, so actives are more common in it than they were. % is set by controls: 0 for no effect and ±100 for the full control effect; potency is the fitted concentration of half-maximal effect."}
{"test": "Cytotoxic Profiling in HEK 293 Cell Line of Diverse Libraries Using Quantitative High-Throughput Screening; note: nearly all actives have a fitted effect of over 60% in size", "conditions": "HEK 293 viability, ATP luminescence (CellTiter-Glo), 48-72 h; series mostly up to 115 µM; activity change, negative = cytotoxicity: at the top concentration", "how_it_was_run": "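ATP-coupled CellTiter-Glo luminescence served as viability read-out, recorded 10 min after reagent addition at room temperature. HEK 293 cells, 250 cells/well, had been incubated with pintool-transferred compound for 48 or 72 hr at 37 degree Celsius.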"}
{"smiles": "O=c1c2nc(OCc3ccc(-n4cccn4)cc3)ccc2ncn1Cc1ccccc1", "Potency": "28.2 µM (active)"}
{"smiles": "O=C(NC1CCN(Cc2ccc(F)c(F)c2)CC1)c1ccc2nccn2c1", "Potency": "44.7 µM (active)"}
{"smiles": "CC(=O)NC1CN(c2ccnc3ccnn23)C1", "activity change, negative = cytotoxicity": "-10.6% [at 172 µM] (inactive)"}
{"smiles": "O=C(N1CCC(Cc2nc(-c3ccccc3)n[nH]2)C1)C1(c2ccccc2)CC1", "note": "(stereo not drawn)", "Potency": "44.7 µM (active)"}
{"smiles": "CCN1CC2(CCN(C(=O)c3cccc(N4CCOCC4)c3)CC2)OC1=O", "activity change, negative = cytotoxicity": "-5.91% (inactive)"}
{"smiles": "CCOc1cc(C)c(CN2C[C@@H](CN(C)C)C[C@H](CO)C2)cc1C(C)C", "Potency": "35.5 µM (active)"}
{"smiles": "O=C(NCc1ccccn1)c1ccc2nccn2c1", "outcome": "inactive"}
{"smiles": "CCc1nc(-c2c3n(c(=O)n(CC(=O)Nc4ccc(C)cc4)c2=O)CCCCC3)no1", "activity change, negative = cytotoxicity": "3.58% (inactive)"}
{"smiles": "COCC(=O)NC1CCC12CCN(C(=O)CCCc1ccccc1)CC2", "note": "(stereo not drawn)", "activity change, negative = cytotoxicity": "1.14% (inactive)"}
{"smiles": "CCOCCOC1CCN(C(=O)Nc2cccc(F)c2)CC1", "activity change, negative = cytotoxicity": "-1.97% (inactive)"}
{"smiles": "O=C(Cc1ccc(F)cc1)N1CCOCC2(CN(Cc3ccccc3)C2)C1", "Potency": "39.8 µM (active)"}
{"smiles": "O=C(c1ccc2c(c1)[nH]c(=O)n2C1CCC(O)CC1)N1CCc2ccccc2C1", "note": "(stereo not drawn)", "activity change, negative = cytotoxicity": "-26% (inactive)"}
{"smiles": "CCNC(=O)[C@@H]1CCCN1[C@@H](C(=O)NC)c1ccccc1OC", "activity change, negative = cytotoxicity": "2.6% [at 172 µM] (inactive)"}
{"smiles": "NCc1ccc(-c2cncnc2)cc1", "outcome": "inactive"}
{"smiles": "O=C(O)CCc1cc2n(n1)CCCN(C(=O)CN1CCOC1=O)C2", "activity change, negative = cytotoxicity": "-3.14% (inactive)"}
{"smiles": "COc1ccc(OCC2CN(Cc3cccc(F)c3)[S+](=O)([O-])c3cccnc3O2)cc1", "note": "(stereo not drawn)", "Potency": "28.2 µM (active)"}
{"smiles": "Cc1cc(=O)n(CC(=O)N2C[C@H](CO)C[C@H](CN(C)C)C2)nc1C", "activity change, negative = cytotoxicity": "-2.93% (inactive)"}
{"smiles": "COc1ccc(-c2cccc(C(=O)NC3CC3)c2)nn1", "activity change, negative = cytotoxicity": "-19.7% [at 172 µM] (inactive)"}
{"smiles": "Cc1noc(C)c1[S+](=O)([O-])N1CCn2c(nnc2C2CCCNC2)C1", "note": "(stereo not drawn)", "activity change, negative = cytotoxicity": "-2.98% (inactive)"}
{"smiles": "COc1cccc(CN2CC(O)CN(S(C)(=O)=O)CC2=O)c1OC", "note": "(stereo not drawn)", "activity change, negative = cytotoxicity": "-15.1% (inactive)"}
{"smiles": "CCOc1ccc(C(=O)N2CCC(n3cc(-c4nc(C)no4)nn3)C2)cc1", "note": "(stereo not drawn)", "activity change, negative = cytotoxicity": "2.35% (inactive)"}
{"smiles": "COc1ccc(CC(=O)N2CCc3nc(C4CC4)nc(-c4ccc(O)cc4)c3CC2)cc1", "activity change, negative = cytotoxicity": "-15.7% (inactive)"}
{"smiles": "CC(=O)Nc1cccc(OCC2CN(Cc3cccc(C(F)(F)F)c3)C(=O)c3c(ccnc3-c3ccc(OCC(=O)O)cc3)O2)c1", "note": "(stereo not drawn)", "activity change, negative = cytotoxicity": "-9.98% (inactive)"}
{"smiles": "CN(C)C[C@H]1O[C@@H]2C[C@@H](CC(=O)N3CCC(F)(F)C3)O[C@@H]2[C@@H]1O", "outcome": "inactive"}
{"smiles": "O=C(Nc1ccccc1Cl)N1CCC(Oc2ncccc2C(=O)N2CCCCC2)C1", "note": "(stereo not drawn)", "activity change, negative = cytotoxicity": "-19.7% (inactive)"}
{"smiles": "Fc1ccc(CN2CC(Oc3ccc(F)cc3F)C2)cc1", "activity change, negative = cytotoxicity": "-5.88% (inactive)"}
{"smiles": "O=C(NCC1CC1)C1CCCN(C2CCN(Cc3ccncc3)CC2)C1", "note": "(stereo not drawn)", "outcome": "inactive"}
{"smiles": "CC1=C[C@@H](CNC(C)C)[C@H](C(C)C)C[C@H]1Cc1nnc(-c2ccc(N(C)C)cc2)o1", "Potency": "31.6 µM (active)"}
{"smiles": "CCCCCC(=O)Nc1nc2c(s1)C[C@@H]1[C@](C)(CO)[C@H](O)CC[C@@]1(C)[C@@H]2CC(=O)N1CCC(C(N)=O)CC1", "activity change, negative = cytotoxicity": "0.324% (inactive)"}
{"smiles": "O=c1n(Cc2ccc(F)cc2)nc2n1CCCCC2", "activity change, negative = cytotoxicity": "13.5% (inactive)"}
{"smiles": "CC(C)N1C[C@H](O)C[C@H]1c1nnc2n1CCN(C(=O)c1ccccn1)CC2", "activity change, negative = cytotoxicity": "-14.3% (inactive)"}
{"smiles": "CC(=O)c1cc(CN2CCN(c3nnc(C(F)(F)F)s3)CC2)cs1", "activity change, negative = cytotoxicity": "-31.2% (inactive)"}
{"smiles": "Cc1ccc(-c2noc([C@@H]3Cc4nc[nH]c4CN3Cc3cccc(C#N)c3)n2)cc1", "Potency": "89.1 µM (active)"}
{"smiles": "Cc1noc(C)c1S(=O)(=O)N[C@@H]1C[C@H](Cn2cc(C3CC3)nn2)[C@@H](O)[C@H]1O", "activity change, negative = cytotoxicity": "-1.11% [at 172 µM] (inactive)"}
{"smiles": "Cc1ccccc1S(=O)(=O)N1CCCC(CCC(=O)NCC2CCCCC2)C1", "note": "(stereo not drawn)", "Potency": "39.8 µM (active)"}
{"smiles": "CCOc1ccccc1CN1CCCOCCNC(=O)CC1", "activity change, negative = cytotoxicity": "4.71% (inactive)"}
{"smiles": "COc1ccc(CC(=O)N2CCC(Cc3nc(-c4cnccn4)no3)CC2)cc1Cl", "activity change, negative = cytotoxicity": "-8.58% (inactive)"}
{"smiles": "O=C(COc1ccc(NC(=O)C2CC2)cn1)NCc1ccc(F)cc1F", "outcome": "inactive"}
{"smiles": "CN1CCN([C@@H]2[C@H](O)[C@H](CO)O[C@@H]2CNS(=O)(=O)c2ccccc2)CC1", "activity change, negative = cytotoxicity": "-0.985% (inactive)"}
{"smiles": "O=C(NCCCN1CCCCC1)C1CCN(C(=O)N2CC3CC(C2)[C@H]2CCCC(=O)N2C3)CC1", "note": "(stereo partly drawn)", "activity change, negative = cytotoxicity": "7.11% (inactive)"}
{"smiles": "O=C(c1ccc(-n2cnnc2)cc1)N1CCC2(CCCO2)CC1", "activity change, negative = cytotoxicity": "-27.5% (inactive)"}
{"smiles": "CN(Cc1ccc(OC(F)(F)F)cc1)Cc1ccc(-c2ccccc2)cc1", "activity change, negative = cytotoxicity": "-3.55% (inactive)"}
{"smiles": "Cn1cc(CN2CCN(Cc3ccccc3)CC2)ccc1=O", "activity change, negative = cytotoxicity": "-24.9% (inactive)"}
{"smiles": "Cc1cnc(C(=O)N[C@@H]2CCC[C@@H]2C(=O)Nc2ccc3c(c2)OCCO3)cn1", "activity change, negative = cytotoxicity": "-7.64% (inactive)"}
{"smiles": "Cc1nc(CCNC(=O)C2CCCN(c3nc(-c4ccccc4)nc4c3CCC4)C2)n[nH]1", "note": "(stereo not drawn)", "activity change, negative = cytotoxicity": "-3.49% (inactive)"}
{"smiles": "Cc1cc(C)cc(-c2ccc(CN3CCCC(NC(=O)c4ccccc4)C3)cc2)c1", "note": "(stereo not drawn)", "Potency": "28.2 µM (active)"}
{"smiles": "COc1ccc(CNC(=O)[C@@H]2CCC[C@@H](NCc3nccs3)CN(C)C(=O)C2)cc1", "activity change, negative = cytotoxicity": "-2.3% [at 172 µM] (inactive)"}
{"smiles": "COc1ccccc1CN1CC[C@H](CNC(C)=O)[C@H](N(C)C)C1", "activity change, negative = cytotoxicity": "-6.07% (inactive)"}
{"smiles": "O=C(Cn1cccc1-c1nc(-c2ccc(F)cc2)no1)Nc1cc(F)cc(F)c1", "activity change, negative = cytotoxicity": "-13.6% (inactive)"}
{"smiles": "CC(=O)Nc1ccc(S(=O)(=O)N[C@H]2CO[C@H]3[C@@H]2OC[C@@H]3n2nnnc2Oc2ccccc2)cc1", "activity change, negative = cytotoxicity": "-19.3% (inactive)"}
{"smiles": "CC(=O)Nc1ccc(CN2CCn3c(nnc3-c3ccccc3)C2)cc1", "outcome": "inactive"}
{"smiles": "COc1ccc(OCc2nc(C(=O)N3CCCC(C)(CO)C3)co2)cc1", "note": "(stereo not drawn)", "activity change, negative = cytotoxicity": "-24.8% (inactive)"}
{"smiles": "CN1CCN(C(=O)C(C)(C)Oc2nn(Cc3cccc(Cl)c3)c3ccccc23)CC1", "Potency": "70.8 µM (active)"}
{"smiles": "O=S(=O)(c1ccccc1)N1CCC(F)(c2nc(Cc3ccccc3)no2)CC1", "Potency": "44.7 µM (active)"}
{"smiles": "COc1cccc(CNC(=O)c2cc(-c3ccc(Cl)nc3)nc3c2cnn3C)c1", "activity change, negative = cytotoxicity": "-8.6% (inactive)"}
{"smiles": "COc1ccc(-n2nc(C3CCN(C(=O)c4ccc(C)cc4)CC3)[nH]c2=O)cc1", "activity change, negative = cytotoxicity": "-22% (inactive)"}
{"smiles": "CCOc1ccc(C(=O)N2CCCC(c3noc(COC)n3)C2)cc1", "note": "(stereo not drawn)", "activity change, negative = cytotoxicity": "-5.23% (inactive)"}
{"smiles": "COCCNC(=O)c1ccc2nnc(-c3cccc(C(F)(F)F)c3)n2c1", "activity change, negative = cytotoxicity": "0.3% (inactive)"}
{"smiles": "COc1ccc(-c2cccc(C(=O)N3CCC(NC(=O)c4ccc(C(F)(F)F)cc4)CC3)c2)nn1", "Potency": "39.8 µM (active)"}
{"smiles": "Cc1cc2nc3n(c(=O)c2n1CC(=O)Nc1cccc(C(F)(F)F)c1)CCCC3", "Potency": "28.2 µM (active)"}
{"smiles": "CCCN(CC1CCOC1)S(=O)(=O)c1ccccc1Cl", "note": "(stereo not drawn)", "outcome": "inactive"}
{"smiles": "COc1ccccc1C(=O)N1CCC2(CCC(=O)N(Cc3ccccc3)CC2)CC1", "activity change, negative = cytotoxicity": "9.71% (inactive)"}
{"smiles": "COc1ccc(CC(=O)NC2CCN(c3ccc4nnc(C)n4n3)CC2)cc1", "activity change, negative = cytotoxicity": "4.27% (inactive)"}
